Experimental data: PubChem BioAssay (Tox21)
Records with an inconclusive call do not appear. Activity calls are given as the source filed them. Unless noted, the call rests on the fitted dose curve; in most records, active means well fitted curve in the direction sought with a large enough effect in the repeat runs; inconclusive means weak or mixed curves; inactive means no such curve, though single readings can be large; an effect the other way counts as inactive or inconclusive.

How the values were obtained:
[1] = qHTS assay to identify small molecule antagonists of the estrogen related receptor (ERR) signaling pathway from Tox21 library - cell viability counter screen (AID 1224834); further: nearly all actives have a fitted effect of over 30% in size
Method in brief: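 Fluorescence from CellTiter-Fluor gives the viability read-out, taken 30 min after reagent addition. Before that, ERR cells seeded 6 h earlier were incubated with compounds for 17.5 h at 37 C.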

[2] = target: Luciferin 4-monooxygenase (Photinus pyralis) (UniProt P08659); assay: qHTS assay to identify small molecule inhibitors of firefly luciferase (AID 1224835); further: nearly all actives have a fitted effect of over 25% in size
Method in brief: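 Biochemical qHTS: compounds run as interplate titrations against purified firefly enzyme, with D-luciferin and ATP each at its KM concentration. Light output recorded by CCD imaging.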

[3] = qHTS assay to identify small molecule agonists of the constitutive androstane receptor (CAR) signaling pathway - cell viability counter screen (AID 1224836); further: nearly all actives have a fitted effect of over 45% in size
Method in brief: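 HepG2 cells stably carrying hCAR and a CYP2B6-2.2kb reporter were plated 4 h, then given compounds at 15 concentrations plus PK11195 (final 0.75 uM). After 23 h at 37 C, viability was read by CellTiter-Fluor fluorescence.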

[4] = qHTS assay to identify small molecule antagonists of the constitutive androstane receptor (CAR) signaling pathway - cell viability counter screen (AID 1224837); further: nearly all actives have a fitted effect of over 45% in size
Method in brief: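 HepG2-CYP2B6-hCAR cells, 2500/well, 4 hr pre-incubation; compound titration, 15 conc.; CITCO 50 nM final; 23 hr, 37 C/5% CO2; CellTiter-Fluor, fluorescence intensity.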

[5] = target: Nuclear receptor subfamily 1 group I member 3 (Homo sapiens) (UniProt Q14994); assay: qHTS assay to identify small molecule agonists of the constitutive androstane receptor (CAR) signaling pathway (AID 1224839);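 further: HepG2 cells stably carrying human CAR and a CYP2B6 luciferase reporter; nearly all actives have a fitted effect of over 15% in size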
Method in brief: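 HepG2 cells stably expressing hCAR and a CYP2B6-2.2kb luciferase reporter were treated with compounds at 15 concentrations plus 0.75 uM PK11195 (final) for 24 h at 37 C; luminescence was read after ONE-Glo addition.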

[6] = qHTS assay to identify small molecule antagonists of the estrogen related receptor signaling pathway with the pleiotropic PPARgamma coactivator (PGC) from Tox21 10K library - cell viability counter screen (AID 1224840; active means well fitted cell-killing curve with a large enough effect in the repeat runs, not every such curve was filed as active; further: nearly all actives have a fitted effect of over 40% in size)
Method in brief: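 PGC/ERR cells, 2,000/well; 6 h pre-incubation 37 C/5% CO2; cpd in DMSO via pin tool; 17.5 h 37 C; CellTiter-Fluor, 30 min; fluorescence.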

[7] = qHTS assay to identify small molecule antagonists of the estrogen related receptor signaling pathway with the pleiotropic PPARgamma coactivator (PGC) from Tox21 10K library (AID 1224841; call rule not given here; further: actives are mostly falling curves and most rising ones were filed inactive; nearly all actives have a fitted effect of over 50% in size)
Method in brief: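 PGC/ERR cell line, 2,000 cells/well; 6 h pre-incubation 37 C/5% CO2; compounds (DMSO) pinned in; 18 h, 37 C; One-Glo, 30 min RT; luminescence.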

[8] = qHTS assay to identify small molecule agonists of the estrogen related receptor signaling pathway with the pleiotropic PPARgamma coactivator (PGC) from Tox21 10K library (AID 1224842); further: nearly all actives have a fitted effect of over 15% in size
Method in brief: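 PGC/ERR reporter cell line, 2,000 cells per well, incubated 6 h at 37 C before 23 nL compound in DMSO was added. After 18 h at 37 C, One-Glo luminescence read following 30 min at room temperature.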

[9] = target: Thyrotropin receptor (Homo sapiens) (UniProt P16473); assay: qHTS assay to identify small molecule agonists of the thyroid stimulating hormone receptor (TSHR) signaling pathway (AID 1224843; calls by dose curve; further: nearly all actives have a fitted effect of over 45% in size)
Method in brief: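 TSHR-HEK293 cells in agonist mode, 30 min room-temperature step, then cAMP measured by competitive HTRF (cAMP-d2 with anti-cAMP cryptate) after 1 h at room temperature. Tested at 15 concentrations in triplicate.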

[10] = qHTS assay to identify small molecule agonists of the hypoxia (HIF-1) signaling pathway - cell viability counter screen (AID 1224844; calls by dose curve; further: nearly all actives have a fitted effect of over 50% in size)
Method in brief: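 ME-180 HRE-bla cells, 2,000/well, 0.5% dialyzed FBS; 5 hr settle, 17 hr compound at 37C/5% CO2; CCF4-AM reporter read first, then CellTiter-Glo luminescence after 30 min RT.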

[11] = qHTS assay to identify small molecule agonists of H2AX (AID 1224845; active means well fitted activation curve with a large enough effect in the signal ratio in the repeat runs, not every such curve was filed as active; the % refers to the signal ratio)
Method in brief: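 Wild-type CHO-K1 cells, plated overnight, exposed 3hr at 37C to 15 concentrations (0.76% DMSO final). Lysed, then HTRF anti-pH2AX (S139) cryptate and anti-H2AX-d2 antibodies, 24 hr room temperature; 665/620 nm emission read.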

[12] = qHTS assay to identify small molecule agonists of the hypoxia (HIF-1) signaling pathway (AID 1224846; active means well fitted activation curve with a large enough effect in the signal ratio in the repeat runs, not every such curve was filed as active; the % refers to the signal ratio)
Method in brief: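 Cell line: CellSensor HRE-bla ME-180; 2,000 cells/well; 0.5% dialyzed FBS; 5 h preincubation; DMSO compound pin transfer; 17 h, 37C, 5% CO2; CCF4-AM added; bla FRET signal scored for activation.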

[13] = qHTS assay to identify small molecule agonists of H2AX - cell viability counter screen (AID 1224847; calls by dose curve; further: top concentration of the series differs between compounds; nearly all actives have a fitted effect of over 30% in size)
Method in brief: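 Wild-type CHO-K1 cells (10% FBS medium) were plated overnight at 37C, exposed to compounds at 15 concentrations for 3 hr at 37C (0.76% DMSO final), and viability was read as CellTiter-Glo luminescence after 30 min at room temperature.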

[14] = qHTS assay to identify small molecule antagonists of the estrogen related receptor (ERR) signaling pathway from Tox21 library (AID 1224848); further: nearly all actives have a fitted effect of over 50% in size
Method in brief: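 ERR reporter cell line (from NTP) seeded 2,000 cells/well, rested 6 h at 37 C/5% CO2, then pin-dosed with compounds in DMSO. After 18 h at 37 C, ONE-Glo added; luminescence read after 30 min at room temperature.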

[15] = qHTS assay to identify small molecule agonists of the estrogen related receptor (ERR) signaling pathway from Tox21 library (AID 1224849; calls by dose curve; further: nearly all actives have a fitted effect of over 15% in size); conditions: ERR reporter cell line, ONE-Glo luciferase, 18 h; at 92.4 µM (top of the series) unless noted
Method in brief: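 ERR cells, 6 h pre-incubation 37 C/5% CO2; cpd in DMSO pinned; 18 h 37 C; ONE-Glo added, 30 min RT; luminescence read. Agonist mode, qHTS.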

[16] = qHTS RealTime-Glo MT Cell Viability Assay in HepG2 cells - 24 hour (AID 1224867); further: nearly all actives have a fitted effect of over 50% in size
Method in brief: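 Cell number in HepG2 cultures estimated from NanoLuc luminescence generated by metabolic reduction of a prosubstrate by living cells. The homogeneous, nonlytic format allowed repeated reads at 0, 8, 16, 24, 32 and 40 h of compound exposure.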

[17] = qHTS RealTime-Glo MT Cell Viability Assay in HEK293 cells - 32 hour (AID 1224868)
Method in brief: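 Homogeneous bioluminescent viability format in HEK293 cells (600 cells/well). Following 5 h at 37 C/5% CO2, 23 nL compound was pintooled; the signal was measured repeatedly during 40 h incubation.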

[18] = A CellTox Green Cytotoxicity Assay to monitor cytotoxicity in HEK293 cells - 0 hour (AID 1224869); further: nearly all actives have a fitted effect of over 50% in size
Method in brief: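 Nonlytic real-time cytotoxicity: HEK293 + CellTox Green reagent plated, 5 h preincubation, pintool compound addition (23 nL in DMSO), 37 C for 40 h, fluorescence measured at successive time points.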

[19] = target: Nuclear receptor subfamily 1 group I member 3 (Homo sapiens) (UniProt Q14994); assay: qHTS assay to identify small molecule antagonists of the constitutive androstane receptor (CAR) signaling pathway (AID 1224838); further: nearly all actives have a fitted effect of over 40% in size
Method in brief: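 HepG2-CYP2B6-hCAR cells; 4 h pre-incubation; cpd (15 conc) + CITCO 50 nM final; 24 h, 37 C/5% CO2; ONE-Glo, luminescence.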
On the % scale 0 is the no-effect control and ±100 the full control effect.

Sequence of Nuclear receptor subfamily 1 group I member 3 (Homo sapiens) (Q14994 whole entry, looked up): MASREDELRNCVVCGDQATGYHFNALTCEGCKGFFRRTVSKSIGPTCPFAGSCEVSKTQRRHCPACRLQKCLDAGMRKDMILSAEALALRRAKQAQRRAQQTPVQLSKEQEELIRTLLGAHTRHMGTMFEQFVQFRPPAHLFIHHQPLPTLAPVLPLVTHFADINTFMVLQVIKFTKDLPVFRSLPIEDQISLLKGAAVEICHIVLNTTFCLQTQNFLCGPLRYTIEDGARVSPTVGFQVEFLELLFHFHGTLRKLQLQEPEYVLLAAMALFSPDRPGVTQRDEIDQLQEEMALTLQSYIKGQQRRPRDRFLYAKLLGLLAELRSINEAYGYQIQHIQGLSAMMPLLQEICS
Sequence of Thyrotropin receptor (Homo sapiens) (P16473 whole entry, looked up): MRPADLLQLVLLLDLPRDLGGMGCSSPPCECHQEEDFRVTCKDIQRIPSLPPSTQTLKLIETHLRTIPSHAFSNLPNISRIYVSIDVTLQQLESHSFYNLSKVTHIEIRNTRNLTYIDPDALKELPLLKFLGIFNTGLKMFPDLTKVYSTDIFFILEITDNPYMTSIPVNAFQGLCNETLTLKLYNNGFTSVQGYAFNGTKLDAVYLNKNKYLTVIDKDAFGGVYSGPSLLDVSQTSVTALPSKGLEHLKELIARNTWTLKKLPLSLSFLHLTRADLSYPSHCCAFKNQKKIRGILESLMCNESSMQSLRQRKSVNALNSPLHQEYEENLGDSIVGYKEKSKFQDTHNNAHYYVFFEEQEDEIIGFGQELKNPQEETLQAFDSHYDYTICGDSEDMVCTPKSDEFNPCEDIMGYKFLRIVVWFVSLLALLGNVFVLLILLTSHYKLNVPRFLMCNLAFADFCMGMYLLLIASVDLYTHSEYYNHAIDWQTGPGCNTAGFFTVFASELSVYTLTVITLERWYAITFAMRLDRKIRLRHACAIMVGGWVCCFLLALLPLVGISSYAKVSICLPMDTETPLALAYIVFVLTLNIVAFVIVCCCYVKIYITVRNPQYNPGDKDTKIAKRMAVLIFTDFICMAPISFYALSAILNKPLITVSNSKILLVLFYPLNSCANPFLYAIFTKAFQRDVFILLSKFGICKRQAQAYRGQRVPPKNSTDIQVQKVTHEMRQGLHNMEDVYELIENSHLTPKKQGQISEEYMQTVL
Sequence of Luciferin 4-monooxygenase (Photinus pyralis) (P08659 whole entry, looked up): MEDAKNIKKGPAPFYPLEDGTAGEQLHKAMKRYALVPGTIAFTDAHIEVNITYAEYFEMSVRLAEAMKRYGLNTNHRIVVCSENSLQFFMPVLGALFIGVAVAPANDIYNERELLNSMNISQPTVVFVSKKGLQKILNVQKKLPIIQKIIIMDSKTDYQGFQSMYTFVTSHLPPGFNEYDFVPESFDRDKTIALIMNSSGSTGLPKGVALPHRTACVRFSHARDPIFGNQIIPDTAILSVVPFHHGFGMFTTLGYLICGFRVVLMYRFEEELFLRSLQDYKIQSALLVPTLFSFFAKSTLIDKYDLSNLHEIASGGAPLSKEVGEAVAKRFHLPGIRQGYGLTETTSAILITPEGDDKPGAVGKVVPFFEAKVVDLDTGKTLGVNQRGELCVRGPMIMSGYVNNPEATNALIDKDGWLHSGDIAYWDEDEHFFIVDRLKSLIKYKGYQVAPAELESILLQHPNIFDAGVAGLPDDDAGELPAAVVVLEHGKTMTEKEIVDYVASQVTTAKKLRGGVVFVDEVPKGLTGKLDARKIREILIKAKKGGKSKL

CCc1nccnc1CC
inactive: viability change, negative = cytotoxic [1] 6.79% [at 19 µM] | activity change, negative = inhibition [2] 1.9% [at 23.6 µM] | viability change, negative = cytotoxic [3] 4.25% [at 19 µM] | activity change, negative = cytotoxicity [4] -1.21% [at 19 µM] | activation [5] -0.0673% [at 19 µM] | viability change, negative = cytotoxic [6] 1.05% [at 19 µM] | activity, negative = inhibition [7] 4.39% [at 19 µM] | activation [8] 1.3% [at 19 µM] | Potency [9] | activity change, negative = cytotoxicity [10] 5.25% [at 15.8 µM] | outcome [11] | activation [12] 0.257% [at 15.8 µM] | Potency [13] | activity, negative = inhibition [14] 3.93% [at 19 µM] | activity change, positive = activation [15] 2.61% [at 19 µM] | activity change, negative = cytotoxicity [16] -0.21% [at 15.8 µM] | activity change, negative = cytotoxic [17] 3.89% [at 15.8 µM] | cytotoxicity [18] -0.912% [at 15.8 µM]

CCOC(=O)c1ccc(C)cc1
inactive: Potency [1] | Potency [2] | Potency [3] | Potency [4] | Potency [19] | Potency [5] | Potency [6] | Potency [7] | outcome [8] | Potency [10] | outcome [11] | outcome [12] | Potency [13] | Potency [14] | Potency [16] | Potency [17] | Potency [18]

CCCCCOC(=O)CCCCC
inactive: Potency [1] | Potency [2] | Potency [3] | Potency [4] | Potency [19] | Potency [5] | Potency [6] | Potency [7] | outcome [8] | Potency [10] | outcome [11] | outcome [12] | Potency [13] | Potency [14] | Potency [16] | Potency [17] | Potency [18]

OC1CCCCC1c1ccccc1 (stereo unspecified)
inactive: Potency [1] | Potency [2] | Potency [3] | Potency [4] | Potency [5] | Potency [6] | Potency [7] | outcome [8] | Potency [9] | Potency [10] | outcome [11] | outcome [12] | Potency [13] | Potency [14] | activity change, positive = activation [15] 0.961% | Potency [16] | Potency [17] | Potency [18]

NS(=O)(=O)c1cc2c(cc1Cl)NC(C1CC3C=CC1C3)NS2(=O)=O (stereo unspecified)
inactive: Potency [1] | Potency [2] | Potency [3] | Potency [4] | Potency [19] | Potency [5] | Potency [6] | Potency [10] | outcome [11] | Potency [13] | Potency [16] | Potency [17] | Potency [18]

N[C@H](C(=O)O)c1ccc(O)cc1
inactive: viability change, negative = cytotoxic [1] -0.517% [at 19 µM] | viability change, negative = cytotoxic [3] -1.44% [at 19 µM] | activity change, negative = cytotoxicity [4] 4.98% [at 19 µM] | activation [5] -0.259% [at 19 µM] | viability change, negative = cytotoxic [6] -4.51% [at 19 µM] | activity, negative = inhibition [7] 1.15% [at 19 µM] | activation [8] 0.319% [at 19 µM] | Potency [9] | activity change, negative = cytotoxicity [10] 4.56% [at 15.8 µM] | outcome [11] | activation [12] 0.0786% [at 15.8 µM] | Potency [13] | activity, negative = inhibition [14] 2.86% [at 19 µM] | activity change, positive = activation [15] 1.6% [at 19 µM] | activity change, negative = cytotoxicity [16] -0.341% [at 15.8 µM] | activity change, negative = cytotoxic [17] 3.67% [at 15.8 µM] | cytotoxicity [18] -2.5% [at 15.8 µM]

CC(=O)OCC(CCn1cnc2cnc(N)nc21)COC(C)=O
inactive: Potency [1] | Potency [3] | Potency [4] | Potency [6] | Potency [9] | Potency [10] | outcome [11] | outcome [12] | Potency [13] | Potency [16] | Potency [18]

C[N+](C)(C)CC(O)CC(=O)[O-] (stereo unspecified)
inactive: Potency [1] | Potency [3] | Potency [4] | Potency [19] | Potency [5] | Potency [6] | Potency [7] | outcome [8] | Potency [9] | outcome [11] | outcome [12] | Potency [13] | Potency [14] | Potency [16] | Potency [17] | Potency [18]

c1cnc(N2CCN(Cc3ccc4c(c3)OCO4)CC2)nc1
inactive: Potency [1] | Potency [3] | Potency [4] | Potency [19] | Potency [5] | Potency [6] | Potency [9] | Potency [10] | outcome [11] | Potency [13] | Potency [16] | Potency [17] | Potency [18]

N#Cc1ccc(C2CCCc3cncn32)cc1 (stereo unspecified)
inactive: Potency [1] | Potency [3] | Potency [4] | Potency [19] | Potency [5] | Potency [6] | Potency [7] | outcome [8] | Potency [9] | outcome [11] | outcome [12] | Potency [13] | activity change, positive = activation [15] -20.4% [at 42.5 µM] | Potency [16] | Potency [17] | Potency [18]
